The values that follow come from PubChem BioAssay.

Structures are written as SMILES. The source made the active and inactive calls. Unless noted, how the calls were made is not given here.

Assay [1] is described as follows: resazurin metabolic signal in HepG2 cells – cell-based, resazurin fluorescence, 24 h, PK04 Diversity Set, profiling panel (AID 1172). The following applies: HepG2 viability, higher = more signal. Background: Alamar Blue is a resazurin reagent that responds to reducing activity.
Assay [2] in a line: budding yeast growth changes without added modifier – OD600, strain BY4716, 24 h, basal condition, primary screen (AID 1173). The following applies: S. cerevisiae BY4716 growth, OD600, 24 h; higher = more signal, called active from +8 up or from −8 down.
The nature of assay [3]: viability profiling in MM1S myeloma cells – cell-based, resazurin fluorescence, basal, 24 h, PK04 Diversity Set, profiling panel (AID 1174).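 Further: MM1S multiple myeloma cell line.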 The following applies: higher = more signal, called active from +8 up or from −8 down.
For assay [4], the target named is Dihydroorotate dehydrogenase (quinone), mitochondrial (Plasmodium falciparum (isolate 3D7)) (UniProt Q08210). The assay is described as follows: inhibition of P. falciparum DHODH – biochemical, C-terminal His tag, absorbance 600 nm, primary screen (AID 1175).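 Further: recombinant parasite enzyme with a five histidine tag at its C terminus.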 To be noted: PfDHODH enzyme, DCIP absorbance 600 nm; higher = more signal, called active from +8 up or from −8 down.

The nature of assay [5]: inhibition of PAO1 biofilm formation – strain PAO1, LB-PBS medium, absorbance 600 nm, primary screen (AID 1176). The following applies: P. aeruginosa PAO1 growth/biofilm, A600, 12 h; higher = more signal.
Assay [6] in a line: growth modulation of vineyard yeast isolate – strain RM11-1a, OD600, basal, 24 h, primary screen (AID 1177).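 Further: cultures grown under basal conditions with no added stressor.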 The following applies: S. cerevisiae RM11-1a growth, OD600, 24 h; higher = more signal, called active from +8 up or from −8 down.
The nature of assay [7]: growth of efflux-deficient E. coli DRC39 – strain DRC39, OD650, 24 h, E. coli filamentation inducers, primary screen (AID 1178).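 Further: growth measured as culture turbidity by optical density at 650 nm.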 The following applies: E. coli DRC39 acrAB, higher = more signal, called active from +8 up or from −8 down.
The nature of assay [8]: growth of efflux-deficient E. coli DRC39 – strain DRC39, OD650, 48 h, E. coli filamentation inducers, primary screen (AID 1179).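 Further: screen aims at cell division blockers that make cells filament.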 To be noted: E. coli DRC39 delta-acrAB growth, higher = more signal, called active from +8 up or from −8 down.
Assay [9] can be described thus: viability profiling in RPMI8226 myeloma cells – cell-based, resazurin fluorescence, basal, 24 h, PK04 Diversity Set, profiling panel (AID 1180).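 Further: RPMI8826 multiple myeloma cell line at 5000 cells per well.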 To be noted: higher = more signal.
Assay [10] has as its target E3 ubiquitin-protein ligase XIAP (Homo sapiens) (UniProt P98170). Kind of assay: small molecules binding XIAP protein – biophysical, small-molecule microarray, fluorescence 635 nm, primary screen (AID 1181).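 Further: score merges 667 nm emission and signal to noise over triplicate slides.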 The following applies: higher = more signal.
For assay [11], the system named is XIP peptide (Xip251-270) binding. Kind of assay: XIP fragment 251-270 binding compounds – biochemical, small-molecule microarray, fluorescence 635/667 nm, 0.1 µg/mL protein, primary screen (AID 1182). The following applies: fluorescent protein binding, 635 nm, higher = more signal, called active from +8 up or from −8 down.
The subject of assay [12] is XIP peptide (Xip251-270). The assay is described as follows: compounds binding XIP fragment 251-270 – biochemical, small-molecule microarray, fluorescence 635/667 nm, 0.5 µg/mL protein, primary screen (AID 1183). To be noted: fluorescence 635 nm, higher = more signal.
Assay [13] in a line: blood-stage malaria parasite viability loss – strain 3D7, DAPI fluorescence, 100 nL, primary screen (AID 1184).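 Further: parasites grown inside human red blood cells in medium with human serum.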 The following applies: P. falciparum 3D7 growth, 3 d, higher = more signal.
The target in assay [14] is Homeobox protein Hox-A13 (Mus musculus) (UniProt Q62424). The assay is described as follows: disruptors of Hoxa13 oligonucleotide interaction – biochemical, fluorescence polarization, labeled oligonucleotide, primary screen (AID 1185). The following applies: Hoxa13:DNA binding, 15 min, higher = more signal, called active from +8 up or from −8 down. On the technique in general: Fluorescence polarisation rises when a labelled molecule tumbles more slowly, as on binding a larger partner.

Assay [15] is described as follows: blockers of DNA damage checkpoint Chk1 activation – imaging, HeLa, hydroxyurea, phospho-Chk1 antibody, percent positive cells, primary screen (AID 1186). To be noted: hydroxyurea-induced phospho-Chk1 immunofluorescence imaging, higher = more signal.
Assay [16] is described as follows: blockers of DNA damage checkpoint Chk1 activation – imaging, HeLa, hydroxyurea, phospho-Chk1 nuclear intensity, primary screen (AID 1187). The following applies: hydroxyurea-induced phospho-Chk1 immunofluorescence imaging, higher = more signal.

Chain of Homeobox protein Hox-A13 (Mus musculus) (Q62424 whole entry, looked up): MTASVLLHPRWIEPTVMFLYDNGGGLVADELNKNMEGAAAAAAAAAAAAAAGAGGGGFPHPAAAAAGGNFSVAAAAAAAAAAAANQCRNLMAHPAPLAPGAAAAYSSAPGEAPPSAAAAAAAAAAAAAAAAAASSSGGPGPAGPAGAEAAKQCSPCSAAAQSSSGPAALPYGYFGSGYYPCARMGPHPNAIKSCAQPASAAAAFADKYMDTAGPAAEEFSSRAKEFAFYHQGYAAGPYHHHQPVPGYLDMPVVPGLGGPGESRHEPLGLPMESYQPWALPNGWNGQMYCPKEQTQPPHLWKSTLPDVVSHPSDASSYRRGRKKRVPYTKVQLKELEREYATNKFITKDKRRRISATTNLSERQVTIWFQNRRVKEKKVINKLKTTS
Chain of Dihydroorotate dehydrogenase (quinone), mitochondrial (Plasmodium falciparum (isolate 3D7)) (Q08210 whole entry, looked up): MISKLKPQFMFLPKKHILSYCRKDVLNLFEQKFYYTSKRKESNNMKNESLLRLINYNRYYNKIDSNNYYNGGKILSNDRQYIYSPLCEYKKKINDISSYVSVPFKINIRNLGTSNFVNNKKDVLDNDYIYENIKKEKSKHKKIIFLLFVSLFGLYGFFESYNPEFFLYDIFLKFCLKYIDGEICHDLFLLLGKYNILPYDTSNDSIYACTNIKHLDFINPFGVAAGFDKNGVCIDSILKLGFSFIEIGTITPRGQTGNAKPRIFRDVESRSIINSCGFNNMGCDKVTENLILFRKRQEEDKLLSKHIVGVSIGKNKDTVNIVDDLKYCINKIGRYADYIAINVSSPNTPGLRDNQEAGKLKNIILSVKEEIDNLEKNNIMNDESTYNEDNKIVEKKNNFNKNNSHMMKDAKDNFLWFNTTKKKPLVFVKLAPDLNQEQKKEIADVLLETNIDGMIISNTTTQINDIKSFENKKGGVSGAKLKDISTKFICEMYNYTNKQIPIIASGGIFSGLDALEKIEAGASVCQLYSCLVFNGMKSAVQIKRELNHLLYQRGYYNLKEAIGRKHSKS
Chain of E3 ubiquitin-protein ligase XIAP (Homo sapiens) (P98170 whole entry, looked up, the tested form may be a part): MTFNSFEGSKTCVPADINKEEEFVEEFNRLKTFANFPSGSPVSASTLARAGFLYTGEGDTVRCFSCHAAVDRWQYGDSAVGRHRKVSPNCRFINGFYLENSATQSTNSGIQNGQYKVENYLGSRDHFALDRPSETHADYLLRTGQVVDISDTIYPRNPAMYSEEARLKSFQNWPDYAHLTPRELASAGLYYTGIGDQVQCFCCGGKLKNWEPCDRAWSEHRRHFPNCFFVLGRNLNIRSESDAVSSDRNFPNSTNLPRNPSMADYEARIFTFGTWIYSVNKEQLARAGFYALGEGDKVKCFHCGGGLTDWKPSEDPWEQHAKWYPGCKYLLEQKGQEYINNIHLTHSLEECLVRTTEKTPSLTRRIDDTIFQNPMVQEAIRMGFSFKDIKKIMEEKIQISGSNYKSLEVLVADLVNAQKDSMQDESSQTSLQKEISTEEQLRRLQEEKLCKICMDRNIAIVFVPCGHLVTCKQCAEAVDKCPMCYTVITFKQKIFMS

Turning to `COCCOC(=O)N1C(=O)[C@@]2(c3cc(C#CCNC(N)=O)ccc31)[C@H](C(=O)N1CCCCCCC1)[C@H]1C(=O)O[C@H](c3ccccc3)[C@H](c3ccccc3)N1[C@@H]2c1ccc(O)cc1`, the z-score in [1] is -0.515; in assay [2], -0.129 (inactive); in assay [3] it was -0.97 (inactive); in assay [5], 0.0442 (inactive); in [6], 0.786 (inactive); in [7], -0.5 (inactive). Further, the z-score in [8] is -0.719 (inactive); in assay [9], -0.928; in assay [13], 0.178; in assay [14], 0.172 (inactive); in assay [15], 0.0004 (inactive); in assay [16] it was 0.132 (inactive). The composite z-score in assay [4] was -0.376 (inactive); in assay [10], 0.0614; in assay [11], 0.328 (inactive); in assay [12] it was 0.46.
As for `CC=CC(O)C1C=CC2C(=O)N(c3ccccc3)C(=O)C2N1Nc1ccc([N+](=O)[O-])cc1` (centres undefined), the z-score was -0.0211 in [1]; 0.0621 (inactive) in assay [2]; -0.156 (inactive) in [3]; 0.71 (inactive) in assay [5]; -0.372 (inactive) in assay [6]; -1.19 (inactive) in [7]. For the same molecule, the z-score is -0.279 (inactive) in assay [8]; 0.0388 in [9]; 1.01 in assay [13]; -3.01 (inactive) in assay [14]; -0.263 (inactive) in assay [15]; -0.973 (inactive) in assay [16]. Further, the composite z-score is -0.213 (inactive) in [4], -0.0807 in assay [10], 0.542 (inactive) in assay [11] and 0.135 in [12].
Consider `C=CCN1C(=O)[C@@]2(O[C@@H](CCO)[C@H]([Si](C)(C)c3ccc(OC)cc3)[C@H]2C)c2cc(N3C(=O)c4ccccc4Oc4ccccc43)ccc21`, for which the z-score in assay [1] was -6.08; in assay [2], -0.0065 (inactive); in assay [3] it was -8.62 (active); in assay [5], 1.95 (inactive); in assay [6], 3.35 (inactive); in assay [7] it was 2.24 (inactive). Further, the z-score in assay [8] was 1.9 (inactive); in [9], -6.24; in assay [13] it was -2.52; in assay [14] it was -4.25 (inactive); in assay [15], -0.948 (inactive); in [16], -0.004 (inactive). For the same molecule, the composite z-score was 0.614 (inactive) in assay [4], -0.172 in [10], 0.227 (inactive) in assay [11] and 0.536 in [12].
For the molecule `Cc1ccc(S[C@]2(C(=O)NCC(F)(F)F)CC(=O)N(Cc3ccccc3)[C@@H]2c2ccc(CO)cc2)cc1`, the z-score is -0.991 in [1]; -0.185 (inactive) in [2]; 0.546 (inactive) in [3]; -0.131 (inactive) in assay [5]; -0.629 (inactive) in assay [6]; 0.163 (inactive) in assay [7]. Besides, the z-score in assay [8] was -0.0965 (inactive); in assay [9] it was 0.342; in assay [13], -1.57; in [14], -3.77 (inactive); in assay [15], -0.336 (inactive); in assay [16], -0.603 (inactive). Moreover, the composite z-score in assay [4] was -0.309 (inactive); in [10], 0.4; in assay [11], 1.02 (inactive); in assay [12] it was 0.5.
Consider `CC(C)(C)OC(=O)CC[C@]1(C(=O)NCCN2CCOCC2)N=C(c2ccc(OCCCO)cc2)O[C@H]1c1ccccc1N=[N+]=[N-]`, for which the z-score in assay [1] is -0.0231; in assay [2], -0.893 (inactive); in [3] it was -1.28 (inactive); in [5], 0.494 (inactive); in [6], -0.279 (inactive); in [7], 0.23 (inactive). Also, the z-score in assay [8] is -0.635 (inactive); in assay [9], -0.565; in assay [13], -1.73; in [14] it was -4.1 (inactive); in [15], 0.0695 (inactive); in [16], 0.234 (inactive). Moreover, the composite z-score in [4] was 0.255 (inactive); in assay [10] it was -0.16; in [11] it was 0.716 (inactive); in assay [12], 0.864.
`Cc1ccc(S[C@]2(C(=O)NC(C)C)CC(=O)N(Cc3ccccc3C(F)(F)F)[C@@H]2c2ccc(CO)cc2I)cc1`: the z-score was 0.105 in assay [1]; -5.85 (inactive) in assay [2]; -1.86 (inactive) in [3]; 0.27 (inactive) in assay [5]; -2.43 (inactive) in assay [6]; 0.221 (inactive) in assay [7]. The z-score was 0.201 (inactive) in assay [8]; -2.09 in [9]; -1.14 in assay [13]; -1.9 (inactive) in [14]; 0.0101 (inactive) in assay [15]; 0.293 (inactive) in [16]. In addition, the composite z-score in [4] was -1.47 (inactive); in assay [10] it was -0.126; in assay [11] it was 0.136 (inactive); in assay [12], 0.582.
For the molecule `C=C(/C=C/CNS(=O)(=O)c1ccc(C)cc1)[C@H](O)[C@H]1CCCN1S(=O)(=O)c1ccccc1[N+](=O)[O-]`, the z-score is -0.0339 in assay [1]; 0.587 (inactive) in [2]; 0.113 (inactive) in assay [3]; -0.447 (inactive) in [5]; 1.41 (inactive) in [6]; 1.45 (inactive) in assay [7]. Moreover, the z-score in [8] was 0.579 (inactive); in [9], 0.0925; in assay [13], -2.04; in assay [14], -5.58 (inactive); in [15], -0.0778 (inactive); in [16], 0.181 (inactive). Further, the composite z-score in assay [4] was 0.858 (inactive); in assay [10], -0.0582; in assay [11] it was -0.121 (inactive); in assay [12], 0.729.
As for `CCOC(=O)[C@H]1C/C=C/C[C@H](C(=O)OCC)C(=O)O[C@H]2[C@@H](OC)O[C@H](CO)[C@@H](OC(=O)Nc3ccc(OC)cc3)[C@@H]2OC1=O`, the z-score in [1] was -1.45; in assay [2], -0.0211 (inactive); in [3], -2.07 (inactive); in [5], 0.979 (inactive); in assay [6], 0.864 (inactive); in assay [7], 0.391 (inactive). Further, the z-score in assay [8] is 1.25 (inactive); in assay [9] it was -1.08; in assay [13], -1.71; in assay [14], -0.589 (inactive); in [15], 0.178 (inactive); in assay [16] it was 0.395 (inactive). Moreover, the composite z-score in assay [4] was 0.214 (inactive); in assay [10], 0.191; in assay [11], 0.568 (inactive); in assay [12], 0.601.
As to `CC(C)CN1C(=O)[C@@]2(c3ccc([N+](=O)[O-])cc3)CC(=O)N(CC34CC5CC(CC(C5)C3)C4)[C@@H]2c2ccc(CO)cc21`, the z-score in assay [1] is -1.64; in assay [2] it was -0.22 (inactive); in [3] it was 0.113 (inactive); in assay [5], 0.146 (inactive); in [6], -0.855 (inactive); in assay [7] it was 0.197 (inactive). Also, the z-score is -0.213 (inactive) in assay [8]; 0.248 in [9]; -1.14 in assay [13]; 0.944 (inactive) in assay [14]; 0.016 (inactive) in [15]; -0.164 (inactive) in assay [16]. Besides, the composite z-score is -4.84 (inactive) in assay [4], -0.289 in [10], 0.141 (inactive) in assay [11] and -0.0737 in assay [12].
